Sampled rows, rich in hits. Any-hit rate of the full collection: about 6.9%.
Vif-A3F inh = blocks the Vif interaction with APOBEC3F | HeLa A3F-eYFP + Vif (tagged APOBEC3F with the HIV-1 protein that degrades it), YFP fluorescence increase | Potency, µM (doses to about 46.1 µM) | actives 0.2% (n = 390,000) | AID 602313; further: nearly all actives have a fitted effect of over 65% in size
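HeLa cells stably expressing Vif plus C-terminally eYFP-tagged A3F were seeded, incubated overnight at 37 deg C, dosed with compound, incubated overnight again at 37 deg C. Yellow fluorescence (Ex 488/Em 500-530) reported blocked Vif-mediated A3F-eYFP degradation.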
Giardia kill = Giardia lamblia killing; Giardia lamblia trophozoite viability; activity change, % at 7.66 µM, hits read low; actives 0.15% (n = 340,000); AID 540267; in the data active means activity change below about -80%; inconclusive means between about -30% and that limit;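 further: parasites exposed to compound for two days anaerobically before the ATP read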
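Trophozoites 100 cells/well + cpd; 48 hrs, 37 deg C, anaerobic. ATPLite 1-Step added, 15-30 min RT, luminescence read (ATP-based viability).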
MCF10A rereplic = inducers of DNA re-replication in MCF 10A breast cells; actives 2.9% (n = 350,000); Potency, µM (titrated, usually from 46.1 µM), actives largely listed as activators; MCF 10A DNA re-replication, Hoechst nuclear intensity, 48 h; further: nearly all actives have a fitted effect of over 50% in size
IL-1B inflam inh = inhibitors of inflammasome signaling (IL-1 beta secretion). activity change, % at 57.5 µM. THP-1 LPS/ATP IL-1B secretion, AlphaLISA, 16 h; stronger effect = lower value. actives 4.7% (n = 360,000); in the data active means activity change below about -50%; inconclusive means mostly about -30% to -49%
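Secreted IL-1B measured by AlphaLISA bead assay after 16 h compound exposure of THP-1 cells; compounds (final up to 57.5 uM) added 1 h before LPS (250 ng/mL) and ATP (1.25 mM) stimulation; lower signal means less secretion.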
SW480 rerep = DNA re-replication induction in SW480 cells; actives 1.8% (n = 340,000); SW480 DNA re-replication, Hoechst DNA content imaging, 48 h; Potency, µM (titrated, usually from 46.1 µM), hits mostly activators; further: nearly all actives have a fitted effect of over 55% in size
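Treated cells incubate 48 hr (37 C, 5% CO2), are stained 40 min with Hoechst, and nuclear fluorescence is enumerated; a rise in nuclei with high DNA signal marks re-replication.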
Vif-APOBEC3G blk = blocks the Vif interaction with human APOBEC3G; Q9HC16; Potency, µM (doses to about 46.1 µM), most hits filed as inhibitors; HeLa A3G-eYFP + Vif (tagged APOBEC3G with the HIV-1 protein that degrades it), YFP fluorescence, overnight; AID 602310; actives 0.076% (n = 410,000); further: nearly all actives have a fitted effect of over 60% in size
Target sequence (Q9HC16 whole entry, looked up): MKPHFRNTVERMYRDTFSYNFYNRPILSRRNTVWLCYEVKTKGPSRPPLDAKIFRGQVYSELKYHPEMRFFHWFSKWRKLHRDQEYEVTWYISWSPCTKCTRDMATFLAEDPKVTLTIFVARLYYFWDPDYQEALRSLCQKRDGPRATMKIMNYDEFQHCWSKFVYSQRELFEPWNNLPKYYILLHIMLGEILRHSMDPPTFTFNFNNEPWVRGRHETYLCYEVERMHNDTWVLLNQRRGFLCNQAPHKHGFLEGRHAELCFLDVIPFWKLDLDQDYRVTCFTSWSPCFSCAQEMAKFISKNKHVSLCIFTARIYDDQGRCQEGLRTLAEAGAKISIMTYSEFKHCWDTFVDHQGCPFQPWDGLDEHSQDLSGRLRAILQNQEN
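HeLa cells stably expressing Vif and C-terminally eYFP-tagged A3G, seeded overnight at 37 deg C, then exposed to compound by pintool overnight at 37 deg C. Rise in yellow fluorescence (Ex 488/Em 500-530, Acumen) marks blocked Vif-driven A3G degradation.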
A number is an active result; - = inactive; ? = inconclusive; . = no result given. Unless noted, the call rests on the fitted dose curve; in most records, active means well fitted curve in the direction sought with a large enough effect; inconclusive means small, poorly fitted or top-dose-only effect, or another doubt; inactive means no such curve, though single readings can be large; an effect the other way counts as inactive or inconclusive.

SMILES	Vif-A3F inh	Giardia kill	MCF10A rereplic	IL-1B inflam inh	SW480 rerep	Vif-APOBEC3G blk
O=C(Oc1ccccc1/C=C\C(=O)c1cc2ccccc2o1)c1cccc(F)c1	?	-	18µM	-68	?	-
COCCn1c(C)cc(O)c(C(c2ccccc2)N2CCN(c3ccccc3)CC2)c1=O (centres undefined)	-	.	.	.	.	-
CC(C)(C)c1ccc(-c2nc(N)nc(N)n2)cc1	-	-	-	-	-	-
CN(CCC#N)C(=O)COC(=O)c1c2c(nc3ccccc13)/C(=C\c1ccco1)CC2	?	-	?	-63	4.1µM	-
Cc1cc(-n2c(C)cc(C(=O)CSc3nnnn3-c3ccc(Cl)cc3)c2C)no1	-	-	6.51µM	-	-	-
Cc1cccc(NC2=C(NC(=O)c3ccccc3)C(=O)c3ccccc3C2=O)c1	-	-	?	-74	18µM	-
Cn1ccnc1Sc1nc2ccccc2nc1NS(=O)(=O)c1ccccc1	25µM	-	-	-	-	-
COC(=O)[C@@]1(Cc2ccc(F)cc2)[C@H]2c3cc(C(=O)N4CCCC4)n(Cc4ccc(C(F)(F)F)nc4)c3C[C@H]2CN1C(=O)c1ccccc1	-	-	-	?	16.4µM	-
CCN1/C(=C\C=C(C(C)=O)C(C)=O)Sc2ccccc21	22.4µM	-	-	-	-	22.4µM
COc1ccc(S(=O)(=O)n2nc(C)c(S(=O)(=O)N3CCCCCC3)c2C)cc1C	-	.	.	.	.	-
CC(=O)c1sc(-c2ccccc2)cc1N	-	-	-	.	-	-
C=CCNCCCOc1ccc(C(C)(C)c2ccccc2)cc1	-	-	-	-89.3	?	-
COCCCN=C1NN=C(c2cc(C)n(Cc3ccccc3Cl)c2C)CS1	?	-	?	?	0.65µM	?
CCN(CC)CCNC(=O)Cc1nn(Cc2ccccc2)c(=O)c2ccccc12	-	-	-	-	2.31µM	-
CCCCCCCNC1=CC(=O)CC(c2ccccc2)C1 (centres undefined)	-	-	18µM	-	?	-
Cn1c(=O)c2c(c3ccccc31)OC(=O)CC2c1cccc(F)c1 (centres undefined)	-	.	.	.	.	-
O=C(CSc1nc(Nc2ccccc2)nc(N2CCOCC2)n1)Nc1ccc(Br)cc1F	-	-	15µM	-	?	-
CCOC(=O)c1c(NC(=O)CCCOc2ccc(C(C)(C)C)cc2)sc2c1CCCC2	-	.	.	.	.	-
C=CCc1cc(Cl)ccc1OCCNCCOC	-	-	?	?	-	-
Cn1cccc1/C=C1\SC(=O)N(c2ccc(O)cc2)C1=O	25.1µM	-	?	-	-	?
CC1=Nc2cc(C(=O)O)ccc2Sc2ccc(C)cc21	-	-	-	-	-	-
O=C(Nc1nc2ccc(SC(F)F)cc2s1)c1ccc(NS(=O)(=O)c2ccc(F)c(F)c2)cc1	-	-	18µM	-	-	-
COc1ccc(-n2nc3c(N4CCC(C(=O)NCCc5ccco5)CC4)nnc(C)c3c2C)cc1	-	-	?	-51	?	-
COc1ccc(CN2C(=O)C(C)Nc3ncnc(N4CCN(c5ccccn5)CC4)c32)cc1 (centres undefined)	-	-	-	-	-	-
Cc1cc(N/N=C/c2ccc(F)cc2)nc(NCc2ccccc2)n1	-	-	?	-96	-	-
SMILES	Vif-A3F inh	Giardia kill	MCF10A rereplic	IL-1B inflam inh	SW480 rerep	Vif-APOBEC3G blk
CCn1c(/C=C2/C(=O)N(C)c3ccccc32)nc2ccccc2c1=O	-	-	-	-	?	-
CCC[C@@H](CNC)NC[C@H](Cc1ccccc1)NCCCCc1ccccc1	-	-	?	-70	-	-
COc1ccc(NC(=O)Cn2c(=O)n(-c3cccc(C)c3)c(=O)c3c2c2cc(C)ccc2n3C)cc1OC	-	.	.	.	.	-
Cc1cccc(-n2ncc3c(NNC(=O)c4ccccc4Cl)ncnc32)c1	-	.	.	.	.	-
COc1ccc2nc(/N=C(\N)NC(=O)C(C)(C)C)nc(C)c2c1	-	-	-	?	-	-
Nc1c(C(=O)NC2CC2)sc2nc3c(c(-c4ccco4)c12)CC/C3=C/c1ccco1	?	-	-	-74.7	-	?
COc1cc(C2CC(=O)c3c(ccc4ccccc34)N2)ccc1O (centres undefined)	-	-	-	-	-	-
O=c1[nH]c2ccccc2c(O)c1SCCO	-	-	-	-	-	-
CCn1c(SCC(=O)Nc2oc(-c3ccccc3)c(-c3ccccc3)c2C#N)nnc1-c1ccco1	-	-	?	-	-	-
Cc1cc(C)nc(/N=C(\N)Nc2ccc(CC(=O)OC(C)C)cc2)n1	-	-	?	-99	-	-
Cc1ccc(C(=O)Nc2nc(C(N)Cc3ccc(C(F)(F)F)cc3)cs2)cc1 (centres undefined)	.	.	.	-65	.	-
COc1cc2c(cc1OC)C(c1oc(-c3ccc(-c4cc(Cl)ccc4Cl)o3)cc1C)=NCC2	.	.	.	.	.	-
CCN1CCN(c2sc(S(C)(=O)=O)nc2S(=O)(=O)c2ccc(C)cc2)CC1	-	-	-	-85	-	-
COc1ccccc1N(C)S(=O)(=O)c1ccc(Cl)c(C(=O)OCc2c(C)noc2C)c1	-	-	16.4µM	?	?	-
CCCC(=O)NCC1(N(C)C)CCCCC1	-	.	.	.	.	-
O=C(CCCN1C(=O)/C(=C/c2ccccc2Cl)SC1=S)N1CCOCC1	-	-	?	?	?	-
CCCCS(=O)(=O)Nc1ccc2c(c1)ncn2C1CCCCC1	-	-	23µM	-	-	-
CCN(CC)S(=O)(=O)c1cccc(C(=O)Nc2ccc(Cl)cn2)c1	-	-	-	-	-	-
CC(=O)Nc1ccc(S(=O)(=O)NCC2CCC(C(=O)NCCc3ccc(C)cc3)CC2)cc1 (centres undefined)	-	.	.	.	.	-
NC(=O)c1ccc(Nc2nc(C(N)COCc3ccccc3)cs2)cc1 (centres undefined)	.	.	.	-	.	-
CC(=O)Nc1nc2c(F)cccc2s1	-	-	-	-	-	-
COC(=O)C1CCN(S(=O)(=O)c2cc3c4c(c2)CC(=O)N4CCC3)CC1	-	.	.	.	.	-
CN1C(=O)C2(CCCCC2)C1c1ccccc1 (centres undefined)	-	-	-	-	?	-
COc1cc(-c2nnc(SCC(=O)OC3CCCCC3)o2)cc(OC)c1OC	-	-	-	-60	-	-
COc1cc(S(=O)(=O)Nc2ccccc2N2CCCCC2)ccc1NC(C)=O	-	-	18.4µM	-	?	?
SMILES	Vif-A3F inh	Giardia kill	MCF10A rereplic	IL-1B inflam inh	SW480 rerep	Vif-APOBEC3G blk
CN1CCN(C(=O)c2ccc3c(c2)NC(=O)/C(=C/c2ccccc2)S3)CC1	-	-	?	-	?	-
O=C(NC1CCSc2ccccc21)c1cccc(Br)c1 (centres undefined)	-	-	-	-	?	-
CCn1c(/C=C\c2ccccc2C)nc2ccccc2c1=O	-	-	-	-	-	-
CC(=O)N1CCCc2ccc(NS(=O)(=O)c3ccccc3)cc21	-	-	-	-	6.5µM	-
COc1ccccc1NS(=O)(=O)c1ccc(-c2cnc(C3CC3)o2)cc1	-	-	?	-	-	-
Cc1ccc(NC(=O)Cn2c(=O)c3ccc(Cl)cc3n3nncc23)cc1	-	.	.	.	.	-
OC1(c2ccccc2)CCN(Cc2ccccc2)C2CCCCC21 (centres undefined)	-	-	-	-50.9	-	-

Bioassay records from PubChem BioAssay.
